Records with an inconclusive call do not appear. Active and inactive are the calls of the source. Unless noted, calls come from the whole dose curve; as a rule, active = well fitted curve in either direction with a large enough effect (not every such curve was filed as active); inconclusive = small, poorly fitted or top-dose-only effect, or another doubt; inactive = flat fitted curve, though single readings scatter.
Assays:
[1] = target: Lysosomal acid glucosylceramidase (Homo sapiens) (UniProt P04062); experiment: Glucocerebrosidase-p2 (AID 348; in the data active = potency below about 10 µM; note: potency is the fitted concentration of half-maximal effect); details: purified GBA, blue fluorogenic substrate, 40 min
Procedure, shortened: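 Compounds titrated from 0.6 nM upwards against 0.2 nM enzyme in pH 5.9 citric acid/KH2PO4, taurocholate, tween-20; blue fluorogenic substrate 80 uM, 40 min room temperature, stopped and read Ex 365/Em 440 for AC50.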

[2] = AP1 Signaling Pathway (AID 357); details: ME-180 AP-1-bla reporter, EGF-induced, beta-lactamase ratio, 5 h; at 7.69 µM (top of the series) unless noted;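 note: ME-180 reporter cells stimulated with EGF at its EC50 level; % is set by controls: 0 for no effect and ±100 for the full control effect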
Procedure, shortened: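 Beta-lactamase reporter under AP-1 response element, ME-180 background. Stimulus: EC50 EGF. Compound exposure 5 h, 37 °C. Detection: CCF4, 2.5 h RT, 460/530 nm. Values: AC50 from titration.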

[3] = NFAT Signaling Pathway (AID 444); details: Jurkat NFAT-bla M1, carbachol, beta-lactamase ratio, 5 h; at 7.69 µM (top of the series) unless noted;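 note: carbachol stimulus at about its EC50 of 1 µM final; % is set by controls: 0 for no effect and ±100 for the full control effect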
Procedure, shortened: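 Jurkat cells carrying an NFAT-driven β-lactamase reporter and co-transfected muscarinic M1 receptor were treated with compound plus carbachol (1 uM final, an EC50 level) for 5 h at 37 °C. CCF4 loading followed for 1 h at RT; 460/530 nm ratio gave %activity.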

[4] = Stat Signaling Pathway (AID 446); details: ME-180 (cervical carcinoma) SIE beta-lactamase reporter, IL-6 stimulated, 5 h; at 7.69 µM (top of the series) unless noted;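 note: ME-180 cervical cancer cells given 40 pM IL-6 alongside compound; SIE-controlled beta-lactamase reporter measured as 460/530 nm FRET emission ratio; % is set by controls: 0 for no effect and ±100 for the full control effect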
Procedure, shortened: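 IL-6/STAT signaling read in ME-180 cells via an SIE beta-lactamase reporter. Stimulus was 40 pM IL-6 (its AC50) for 5 hrs, so both activation and inhibition register.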

[5] = target: Glucocorticoid receptor (Homo sapiens) (UniProt P04150); experiment: GR-GFP Redistribution (AID 450;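 active = compounds whose dose series gives a full or clear partial fitted curve of increased nuclear translocation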; note: potency is the fitted concentration of half-maximal effect); details: U2OS GR-GFP nuclear translocation, laser cytometry, 2 h
[6] = target: Glucocorticoid receptor (Homo sapiens) (UniProt P04150); experiment: GR-EFC Redistribution (AID 451; calls by dose curve; note: potency is the fitted concentration of half-maximal effect); details: CHO-K1 GR-EFC translocation, beta-gal luminescence, 2 h
Procedure, shortened: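 CHO-K1 cells stably expressing nuclear-localized β-gal enzyme acceptor and GR fused C-terminally to the enzyme donor fragment; ligand-driven nuclear translocation restores β-gal by complementation. Compounds titrated up to 46 uM final, 2 h at 37 °C; luminescence read.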

[7] = target: Mitogen-activated protein kinase 10 (Mus musculus) (UniProt Q61831); experiment: JNK3 AlphaScreen Assay (AID 530); details: JNK3 lysate, c-Jun phosphorylation; series mostly up to 11.4 µM;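 note: kinase came from lysate of stimulated human HepG2 cells; signal reports phosphorylation of biotinylated GST-cJun 1-79 at Ser73 with 10 µM ATP; % is set by controls: 0 for no effect and ±100 for the full control effect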
Procedure, shortened: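 Inhibitors reduce antibody binding to phosphorylated biotin-cJun, lowering AlphaScreen luminescence. Lysates from HepG2 cells pre-activated by IL-1beta plus TNF-alpha supplied JNK3; compounds were titrated.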

[8] = target: 3',5'-cyclic-AMP phosphodiesterase 4B (Homo sapiens) (UniProt Q07343); experiment: qHTS Assay for Inhibitors of PDE-IV (AID 607; active = well fitted activation curve with a large enough effect in the main read-out, with a control signal flat, not every such curve was filed as active; note: % of control where 0% means no effect); details: HEK293 ACTOne CNG channel cells, membrane potential fluorescence; series mostly up to 22.9 µM
Procedure, shortened: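 Live HEK293 cells with a modified cyclic nucleotide-gated (CNG) channel report intracellular cAMP via membrane-potential dye fluorescence (ex 535/em 590 nm). Endogenous PDE-IV was targeted. Compounds were tested at up to 22.9 uM final; RO 20-1724 100 uM served as control.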

[9] = target: ATP-dependent 6-phosphofructokinase (Trypanosoma brucei brucei) (UniProt O15648); experiment: qHTS Assay to Find Inhibitors of T. brucei phosphofructokinase: hit validation (AID 492961; active = well fitted curve in the direction sought with a large enough effect; an effect the other way counts as inactive or inconclusive); details: T. brucei PFK, ADP-Glo luminescence; series mostly up to 51.4 µM
Procedure, shortened: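 Reaction: 0.1 M triethanolamine pH 8.0, 5 mM MgCl2, F6P 0.5 mM, ATP 0.1 mM, PFK 1.25 nM, 45 min RT. Read-out: ADP-Glo luminescence. Analysis: concentration-response fits, classed by r2 and efficacy.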

[10] = qHTS profiling for inhibitors of Plasmodium falciparum proliferation (AID 504749; active = well fitted curve in the direction sought with a large enough effect; an effect the other way counts as inactive or inconclusive;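 note: 0% = DMSO vehicle and full inhibition = artemisinin control; nearly all actives have a fitted effect of over 60% in size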); details: P. falciparum in erythrocytes, SYBR Green DNA, 72 h, at 28.7 µM (top of the series)
Procedure, shortened: (§1)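 Parasite proliferation within erythrocytes, 72 h exposure. Endpoint: SYBR Green I fluorescence after overnight lysis at room temperature. Controls: 0.29 uM artemisinin, DMSO.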

AS120 = experiment: as above; details: P. falciparum in erythrocytes, SYBR Green DNA, 72 h; series mostly up to 28.7 µM
Procedure, shortened: as §1

ATS189 = experiment: as above; details: P. falciparum in erythrocytes, SYBR Green DNA, 72 h; series mostly up to 28.7 µM
Procedure, shortened: as §1

TAB113 = experiment: as above; details: P. falciparum in erythrocytes, SYBR Green DNA, 72 h; series mostly up to 28.7 µM
Procedure, shortened: as §1

W2 = experiment: as above; details: P. falciparum in erythrocytes, SYBR Green DNA, 72 h; series mostly up to 28.7 µM
Procedure, shortened: as §1

Lysosomal acid glucosylceramidase (Homo sapiens), sequence (P04062 whole entry, looked up): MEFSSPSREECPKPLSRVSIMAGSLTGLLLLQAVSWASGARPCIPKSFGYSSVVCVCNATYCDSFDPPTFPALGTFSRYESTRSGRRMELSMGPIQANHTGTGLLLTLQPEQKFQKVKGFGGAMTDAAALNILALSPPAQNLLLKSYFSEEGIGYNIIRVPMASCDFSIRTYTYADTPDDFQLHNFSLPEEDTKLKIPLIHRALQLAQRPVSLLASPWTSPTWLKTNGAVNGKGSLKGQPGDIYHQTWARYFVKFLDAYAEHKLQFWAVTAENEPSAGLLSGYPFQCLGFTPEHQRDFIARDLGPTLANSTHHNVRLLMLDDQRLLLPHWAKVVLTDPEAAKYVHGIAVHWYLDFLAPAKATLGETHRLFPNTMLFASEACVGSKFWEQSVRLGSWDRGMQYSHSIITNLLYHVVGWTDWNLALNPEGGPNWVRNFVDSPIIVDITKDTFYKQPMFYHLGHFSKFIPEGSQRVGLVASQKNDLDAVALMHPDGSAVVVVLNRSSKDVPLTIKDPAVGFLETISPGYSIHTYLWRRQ
Glucocorticoid receptor (Homo sapiens), sequence (P04150 whole entry, looked up, the tested form may be a part): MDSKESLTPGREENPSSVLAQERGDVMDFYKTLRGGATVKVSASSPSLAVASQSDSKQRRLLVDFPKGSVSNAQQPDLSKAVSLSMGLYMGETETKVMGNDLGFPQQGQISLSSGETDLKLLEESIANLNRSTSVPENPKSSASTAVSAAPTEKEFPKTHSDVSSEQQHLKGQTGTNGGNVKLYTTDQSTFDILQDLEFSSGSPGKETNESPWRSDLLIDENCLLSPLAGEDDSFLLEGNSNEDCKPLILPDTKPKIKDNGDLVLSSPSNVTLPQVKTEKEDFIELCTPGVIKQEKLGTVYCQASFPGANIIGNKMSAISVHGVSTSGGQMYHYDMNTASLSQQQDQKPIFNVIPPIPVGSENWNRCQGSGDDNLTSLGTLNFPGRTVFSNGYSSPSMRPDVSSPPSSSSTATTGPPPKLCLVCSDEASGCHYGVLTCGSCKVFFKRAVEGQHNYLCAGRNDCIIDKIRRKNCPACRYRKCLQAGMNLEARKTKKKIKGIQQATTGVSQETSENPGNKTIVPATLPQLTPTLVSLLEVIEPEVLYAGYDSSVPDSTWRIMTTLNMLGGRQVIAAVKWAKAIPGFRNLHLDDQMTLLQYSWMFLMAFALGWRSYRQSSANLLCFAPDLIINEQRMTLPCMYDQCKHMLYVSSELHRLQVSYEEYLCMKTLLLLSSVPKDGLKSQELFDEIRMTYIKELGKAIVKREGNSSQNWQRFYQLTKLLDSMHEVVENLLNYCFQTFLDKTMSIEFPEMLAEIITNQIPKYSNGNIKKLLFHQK
3',5'-cyclic-AMP phosphodiesterase 4B (Homo sapiens), sequence (Q07343 whole entry, looked up): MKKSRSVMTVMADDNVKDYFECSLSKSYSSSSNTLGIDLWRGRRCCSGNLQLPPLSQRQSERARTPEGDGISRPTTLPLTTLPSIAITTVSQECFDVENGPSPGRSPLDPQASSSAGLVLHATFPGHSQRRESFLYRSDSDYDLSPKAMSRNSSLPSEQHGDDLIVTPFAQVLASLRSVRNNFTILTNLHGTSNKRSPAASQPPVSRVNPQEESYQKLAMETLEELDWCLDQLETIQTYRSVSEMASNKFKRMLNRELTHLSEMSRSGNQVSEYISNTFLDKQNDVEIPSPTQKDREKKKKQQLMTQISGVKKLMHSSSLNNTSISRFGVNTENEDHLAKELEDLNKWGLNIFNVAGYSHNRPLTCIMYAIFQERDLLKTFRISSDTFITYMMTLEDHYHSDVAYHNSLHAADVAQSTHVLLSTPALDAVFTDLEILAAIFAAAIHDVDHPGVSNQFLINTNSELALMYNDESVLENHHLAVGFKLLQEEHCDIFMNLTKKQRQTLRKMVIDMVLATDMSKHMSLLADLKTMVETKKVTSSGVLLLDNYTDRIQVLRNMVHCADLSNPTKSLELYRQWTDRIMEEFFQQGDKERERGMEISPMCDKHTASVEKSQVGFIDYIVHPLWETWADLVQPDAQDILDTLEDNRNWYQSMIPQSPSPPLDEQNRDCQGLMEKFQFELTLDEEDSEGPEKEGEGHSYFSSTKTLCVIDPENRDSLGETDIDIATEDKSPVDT
ATP-dependent 6-phosphofructokinase (Trypanosoma brucei brucei), sequence (O15648 whole entry, looked up): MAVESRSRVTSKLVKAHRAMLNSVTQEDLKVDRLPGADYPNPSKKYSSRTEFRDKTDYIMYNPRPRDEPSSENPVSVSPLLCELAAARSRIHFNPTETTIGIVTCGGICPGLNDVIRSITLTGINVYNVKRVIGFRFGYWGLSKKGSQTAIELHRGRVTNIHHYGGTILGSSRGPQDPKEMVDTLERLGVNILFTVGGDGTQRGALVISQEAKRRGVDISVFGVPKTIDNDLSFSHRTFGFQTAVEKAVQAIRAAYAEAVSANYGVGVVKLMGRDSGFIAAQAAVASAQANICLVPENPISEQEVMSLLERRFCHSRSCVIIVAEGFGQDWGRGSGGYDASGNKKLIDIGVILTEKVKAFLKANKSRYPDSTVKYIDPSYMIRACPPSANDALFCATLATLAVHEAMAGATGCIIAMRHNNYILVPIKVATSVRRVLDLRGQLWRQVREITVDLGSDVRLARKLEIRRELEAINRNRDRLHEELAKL

CCc1ccc(CCC(=O)O)nc1
inactive: Potency [1] > 11.4 µM | activity change, negative = inhibition [2] 0.964% | activity change, negative = inhibition [3] -3.46% | activity, negative = inhibition [4] -13.2% | Potency [5] > 46 µM | Potency [6] > 9.22 µM | Potency [7] | Potency [8]

NCC(=O)[C@@H](O)[C@H](O)[C@H](O)CO
inactive: Potency [1] > 11.4 µM | activity change, negative = inhibition [2] -1.89% | activity change, negative = inhibition [3] 8.35% | activity, negative = inhibition [4] 3.6% | Potency [5] > 46 µM | Potency [6] > 9.22 µM | Potency [7] | Potency [8]

Cc1onc(-c2c(F)cccc2Cl)c1C(=O)N[C@@H]1C(=O)N2[C@H]1SC(C)(C)[C@H]2C(=O)O
inactive: Potency [1] > 11.4 µM | activity change, negative = inhibition [2] -24% | activity change, negative = inhibition [3] 13.8% | activity, negative = inhibition [4] 5.59% | Potency [5] > 46 µM | Potency [6] > 9.22 µM | Potency [7] | Potency [8] | outcome [9] | activity, negative = inhibition ([10]; parasite line A) 1.43% | activity, negative = inhibition ([10]; parasite line B) 6.57% | Potency (AS120) | Potency (ATS189) | Potency (TAB113) | Potency (W2)

CNS(=O)(=O)c1ccccc1C(=N)c1ccccc1
inactive: Potency [1] > 11.4 µM | activity change, negative = inhibition [2] -4.6% | activity change, negative = inhibition [3] 1.97% | activity, negative = inhibition [4] 0.878% | Potency [5] > 46 µM | Potency [6] > 9.22 µM | Potency [7] | Potency [8]

CC(=O)Nc1c(C)cc(OCC(=O)O)cc1C
inactive: Potency [1] > 11.4 µM | activity change, negative = inhibition [2] -0.915% | activity change, negative = inhibition [3] 19.3% | activity, negative = inhibition [4] 12.5% | Potency [5] > 46 µM | Potency [6] > 9.22 µM | Potency [7] | Potency [8]

O=C(O)c1ccc(C(=O)O)c2c(C(=O)O)ccc(C(=O)O)c12
inactive: Potency [1] > 11.4 µM | activity change, negative = inhibition [2] -5.07% | activity change, negative = inhibition [3] 5.59% | activity, negative = inhibition [4] -1.89% | Potency [5] > 46 µM | Potency [6] > 9.22 µM | Potency [7] | Potency [8]

Cn1c(N)nc2c(nc(OCc3ccccc3)n2[C@@H]2O[C@H](CO)[C@@H](O)[C@@H]2O)c1=O
inactive: Potency [1] > 11.4 µM | activity change, negative = inhibition [2] 2.38% | activity change, negative = inhibition [3] 6.31% | activity, negative = inhibition [4] -1.71% | Potency [5] > 46 µM | Potency [6] > 9.22 µM | Potency [7] | Potency [8]

O=[N+]([O-])c1cccc(/C=N\NC2=CS(=O)(=O)C=C2)c1
inactive: Potency [1] > 11.4 µM | activity change, negative = inhibition [2] 4.95% | activity change, negative = inhibition [3] 14.6% | activity, negative = inhibition [4] 5.97% | Potency [5] > 46 µM | Potency [6] > 9.22 µM | Potency [7]

CC[C@@H](c1ccc2cc(O)ccc2c1)C(C)(C)C(=O)O
inactive: Potency [1] > 11.4 µM | activity change, negative = inhibition [2] -1.38% | activity change, negative = inhibition [3] 8.96% | activity, negative = inhibition [4] 6.79% | Potency [5] > 46 µM | Potency [6] > 9.22 µM | Potency [7] | Potency [8]

CC1(C)S[C@@H]2[C@H](NC(=O)C3(N)CCCCC3)C(=O)N2[C@@H]1C(=O)O
inactive: Potency [1] > 11.4 µM | activity change, negative = inhibition [2] -5.88% | activity change, negative = inhibition [3] 9.48% | activity, negative = inhibition [4] 0.508% | Potency [5] > 46 µM | Potency [6] > 9.22 µM | Potency [7]

CCC(=O)[C@@H](c1ccccc1)c1ccccn1
inactive: Potency [1] > 11.4 µM | activity change, negative = inhibition [2] 10.3% | activity change, negative = inhibition [3] -5.51% | activity, negative = inhibition [4] 0.735% | Potency [5] > 46 µM | Potency [6] > 9.22 µM | Potency [7] | Potency [8]

COc1ccc(Oc2ncc3nc(C)c(=O)n(Cc4ccc(F)cc4)c3n2)cc1
inactive: Potency [1] > 11.4 µM | activity change, negative = inhibition [2] -26.5% | activity change, negative = inhibition [3] -3.9% | activity, negative = inhibition [4] -12.2% | Potency [5] > 9.22 µM | Potency [6] > 46 µM | Potency [7]

C[C@@H](CCC(=O)O)C(=O)O
inactive: Potency [1] > 11.4 µM | activity change, negative = inhibition [2] 3.57% | activity change, negative = inhibition [3] 5.4% | activity, negative = inhibition [4] 0.834% | Potency [5] > 46 µM | Potency [6] > 9.22 µM | Potency [7] | Potency [8]

O=C(O)CCNCC(=O)O
inactive: Potency [1] > 11.4 µM | activity change, negative = inhibition [2] 2.01% | activity change, negative = inhibition [3] 0.769% | activity, negative = inhibition [4] -2.35% | Potency [5] > 46 µM | Potency [6] > 9.22 µM | Potency [7] | Potency [8]

Nc1nc(SCc2ccccn2)c2ncn(C3CCCC3)c2n1
inactive: Potency [1] > 11.4 µM | activity change, negative = inhibition [2] -14.6% | activity change, negative = inhibition [3] 9.85% | activity, negative = inhibition [4] 4.58% | Potency [5] > 46 µM | Potency [6] > 9.22 µM | Potency [7]

C[C@H](CCC(=O)O)[C@H]1CC[C@@H]2[C@H]3[C@@H](C[C@@H](O)[C@]21C)[C@]1(C)CC[C@H](O)C[C@@H]1C[C@@H]3O
inactive: Potency [1] > 11.4 µM | activity change, negative = inhibition [2] 1.25% | activity change, negative = inhibition [3] 14.6% | activity, negative = inhibition [4] 13% | Potency [5] > 46 µM | Potency [6] > 9.22 µM | Potency [7] | Potency [8] | outcome [9] | activity, negative = inhibition ([10]; parasite line A) -6.11% | activity, negative = inhibition ([10]; parasite line B) -10.8% | Potency (AS120) | Potency (ATS189) | Potency (TAB113) | Potency (W2)

Reference: PubChem BioAssay (NCATS)
